Reference: PubChem BioAssay (NCATS)
Activity calls are given as the source filed them. The call rests on the fitted dose curve; in most records, active means well fitted curve in the direction sought with a large enough effect; inconclusive means small, poorly fitted or top-dose-only effect, or another doubt; inactive means no such curve, though single readings can be large or run the other way.

The compounds below were run against T1, Hexokinase-4 (Homo sapiens) + Glucokinase regulatory protein (Homo sapiens) (UniProt P35557+Q14397) (assay: qHTS assay for inhibitors of recombinant human GCK-GKRP interaction: Diaphorase-coupled assay (AID 743205)). Settings: G6PDH/diaphorase resorufin fluorescence; series mostly up to 57.5 µM.
T1 sequence (P35557 whole entry, looked up): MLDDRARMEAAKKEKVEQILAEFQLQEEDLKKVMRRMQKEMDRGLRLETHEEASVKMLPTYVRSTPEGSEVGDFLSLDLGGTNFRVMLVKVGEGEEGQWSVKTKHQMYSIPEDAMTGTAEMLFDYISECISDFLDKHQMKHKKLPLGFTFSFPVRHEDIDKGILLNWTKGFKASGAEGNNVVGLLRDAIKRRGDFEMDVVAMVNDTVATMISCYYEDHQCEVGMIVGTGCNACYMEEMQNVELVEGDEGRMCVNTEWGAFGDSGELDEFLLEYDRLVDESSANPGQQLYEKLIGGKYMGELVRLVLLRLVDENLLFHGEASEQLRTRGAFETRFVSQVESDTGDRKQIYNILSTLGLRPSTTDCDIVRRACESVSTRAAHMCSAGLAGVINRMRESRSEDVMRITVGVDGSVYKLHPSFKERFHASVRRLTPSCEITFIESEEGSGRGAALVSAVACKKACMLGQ
T1 sequence (Q14397 whole entry, looked up): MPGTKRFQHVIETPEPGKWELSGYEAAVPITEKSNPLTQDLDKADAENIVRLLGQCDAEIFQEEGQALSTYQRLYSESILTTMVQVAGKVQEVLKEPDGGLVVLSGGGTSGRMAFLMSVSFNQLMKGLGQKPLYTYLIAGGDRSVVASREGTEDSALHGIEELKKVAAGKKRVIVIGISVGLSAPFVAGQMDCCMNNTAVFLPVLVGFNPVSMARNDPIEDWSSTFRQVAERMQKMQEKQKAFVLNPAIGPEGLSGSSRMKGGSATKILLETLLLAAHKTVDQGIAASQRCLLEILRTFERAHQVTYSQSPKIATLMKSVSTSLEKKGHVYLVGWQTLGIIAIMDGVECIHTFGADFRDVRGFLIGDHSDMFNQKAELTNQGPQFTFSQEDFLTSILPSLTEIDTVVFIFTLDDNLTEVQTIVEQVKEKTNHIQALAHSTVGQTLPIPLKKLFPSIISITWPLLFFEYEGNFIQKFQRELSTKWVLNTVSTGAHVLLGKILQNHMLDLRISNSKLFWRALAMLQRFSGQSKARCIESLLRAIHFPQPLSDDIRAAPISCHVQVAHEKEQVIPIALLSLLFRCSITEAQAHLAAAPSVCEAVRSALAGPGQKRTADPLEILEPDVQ
How it was run: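 Signal derives from resorufin generated by diaphorase, linked to GCK turnover of glucose (5 mM) and ATP (0.4 mM). Enzyme complex was added after a 20-minute compound preincubation and monitored for 30 minutes.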
In the case of CC(=O)OCC(=O)[C@@]1(O)CC[C@H]2[C@@H]3CCC4=CC(=O)CC[C@]4(C)[C@H]3C(=O)C[C@@]21C, the outcome is reported as “inactive”. In the case of CCN(CC)CCOC(=O)C1(C2CCCCC2)CCCCC1, the outcome is reported as “inactive”. With CC(CN(C)C)CN1c2ccccc2CCc2ccccc21 (stereo unspecified) the outcome was “inactive”. With C#CCN(C)Cc1ccccc1 the outcome was “inactive”. For CNCC(O)c1ccc(O)c(O)c1 (stereo unspecified), the outcome was “inactive”. COCCOC(=O)C1=C(C)NC(C)=C(C(=O)OC/C=C/c2ccccc2)C1c1cccc([N+](=O)[O-])c1 (stereo unspecified) was tested, and the outcome was “inactive”. For Nc1ncnc2c1ncn2[C@@H]1O[C@H](CO)[C@@H](O)[C@H]1O, the outcome was “inactive”. For Nc1cc(=O)[nH]c(N)n1, the outcome was “inactive”. With CC(C)(C(=O)O)c1ccc(C(O)CCCN2CCC(C(O)(c3ccccc3)c3ccccc3)CC2)cc1 (stereo unspecified) the outcome was “inactive”. With N=c1c[n+](N2CCOCC2)[n-]o1 the outcome was “inactive”. With CN1CCN(C2Cc3ccccc3Sc3ccc(Cl)cc32)CC1 (stereo unspecified) the outcome was “inactive”. For CNCCC(Oc1ccc(C(F)(F)F)cc1)c1ccccc1 (stereo unspecified), the outcome was “inactive”. For CC1=C(CC(=O)O)c2cc(F)ccc2/C1=C\c1ccc(S(C)=O)cc1 (stereo unspecified), the outcome was “inactive”. With CC(C)NC[C@H](O)c1ccc(O)c(O)c1 the outcome was “inactive”. With NC(N)=NCCC[C@H](N)C(=O)O the outcome was “inactive”. In the case of CC(C(O)c1ccc(O)cc1)N1CCC(Cc2ccccc2)CC1 (stereo unspecified), the outcome is reported as “inactive”.

These compounds were tested against T1, Hexokinase-4 (Homo sapiens) + Glucokinase regulatory protein (Homo sapiens) (assay: qHTS assay for inhibitors of recombinant human GCK-GKRP interaction: ADP-Glo assay (AID 743206)). Settings: ADP-Glo luminescence, 60 min, 0% = vehicle-only wells with enzyme present; series mostly up to 76.9 µM.
How it was run: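 Pin-transferred compounds meet a 15 nM GST-GCK/15 nM FLAG-GKRP/2 uM S6P mix (dispense concentrations). ATP is then added to 0.4 mM final with 5 mM glucose, and the reaction runs 60 min at room temperature. ADP is quantified luminescently.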
NC1CCN(c2cccc(Cl)n2)CC1 was tested, and the outcome was “inactive”. In the case of CC(C)C(=O)c1c(C(C)C)nn2ccccc12, the outcome is reported as “inactive”. With CC(C)(C)[C@]1(O)CCN2C[C@H]3c4ccccc4CCc4cccc(c43)[C@@H]2C1 the outcome was “inactive”. With CCCCCCCCCCCCCCCC(=O)NCCO the outcome was “inactive”. In the case of Cc1cc(N)c2ccccc2[n+]1CCCCCCCCCC[n+]1c(C)cc(N)c2ccccc21, the outcome is reported as “inactive”. In the case of CCCn1cnc2c1c(=O)n(CCCCC(C)=O)c(=O)n2C, the outcome is reported as “inactive”. For CC[C@H]1CN2CCc3cc(OC)c(OC)cc3[C@@H]2C[C@@H]1C[C@H]1NCCc2cc(OC)c(OC)cc21, the outcome was “inactive”. With CN(C)CC[C@@H](c1ccc(Cl)cc1)c1ccccn1 the outcome was “inactive”. CCN(CC)CCCC(C)Nc1c2ccc(Cl)cc2nc2ccc(OC)cc12 (stereo unspecified) was tested, and the outcome was “inactive”. In the case of CNCCCC1c2ccccc2C=Cc2ccccc21, the outcome is reported as “inactive”. In the case of CSc1ccc2c(c1)N(CCC1CCCCN1C)c1ccccc1S2 (stereo unspecified), the outcome is reported as “inactive”. For CC(C)(C)c1onc(OCP(=O)(O)O)c1CC(N)C(=O)O (stereo unspecified), the outcome was “inactive”. With C[C@](N)(Cc1ccc(O)cc1)C(=O)O the outcome was “inactive”. For CCN(CC)CCNC(=O)c1cc(Cl)c(N)cc1OC, the outcome was “inactive”. In the case of CCN(CC)C(C)CN1c2ccccc2Sc2ccccc21 (stereo unspecified), the outcome is reported as “inactive”. CC1=C(CC(=O)O)c2cc(F)ccc2/C1=C\c1ccc(S(C)(=O)=O)cc1 was tested, and the outcome was “inactive”. In the case of O=C1N=C(O)CN1/N=C/c1ccc(-c2ccc([N+](=O)[O-])cc2)o1, the outcome is reported as “inactive”. With C=Cc1c(C)c2cc3[nH]c(cc4nc(cc5nc(cc1[nH]2)C(C)=C5CCC(=O)O)C(CCC(=O)O)=C4C)c(C)c3C=C the outcome was “inactive”. In the case of OCCN1CCN(CCCN2c3ccccc3Sc3ccc(Cl)cc32)CC1, the outcome is reported as “inactive”. In the case of CC(=O)OCC(=O)[C@@]1(O)CC[C@H]2[C@@H]3CCC4=CC(=O)CC[C@]4(C)[C@H]3C(=O)C[C@@]21C, the outcome is reported as “inactive”. With CCN(CC)CCOC(=O)C1(C2CCCCC2)CCCCC1 the outcome was “inactive”. With CC(CN(C)C)CN1c2ccccc2CCc2ccccc21 (stereo unspecified) the outcome was “inactive”. C#CCN(C)Cc1ccccc1 was tested, and the outcome was “inactive”. With CNCC(O)c1ccc(O)c(O)c1 (stereo unspecified) the outcome was “inactive”. COCCOC(=O)C1=C(C)NC(C)=C(C(=O)OC/C=C/c2ccccc2)C1c1cccc([N+](=O)[O-])c1 (stereo unspecified) was tested, and the outcome was “inactive”. For Nc1ncnc2c1ncn2[C@@H]1O[C@H](CO)[C@@H](O)[C@H]1O, the outcome was “inactive”. In the case of Nc1cc(=O)[nH]c(N)n1, the outcome is reported as “inactive”. For CC(C)(C(=O)O)c1ccc(C(O)CCCN2CCC(C(O)(c3ccccc3)c3ccccc3)CC2)cc1 (stereo unspecified), the outcome was “inactive”. N=c1c[n+](N2CCOCC2)[n-]o1 was tested, and the outcome was “inactive”. With CN1CCN(C2Cc3ccccc3Sc3ccc(Cl)cc32)CC1 (stereo unspecified) the outcome was “inactive”. In the case of CNCCC(Oc1ccc(C(F)(F)F)cc1)c1ccccc1 (stereo unspecified), the outcome is reported as “inactive”. For CC1=C(CC(=O)O)c2cc(F)ccc2/C1=C\c1ccc(S(C)=O)cc1 (stereo unspecified), the outcome was “inactive”. In the case of CC(C)NC[C@H](O)c1ccc(O)c(O)c1, the outcome is reported as “inactive”. In the case of NC(N)=NCCC[C@H](N)C(=O)O, the outcome is reported as “inactive”. CC(C(O)c1ccc(O)cc1)N1CCC(Cc2ccccc2)CC1 (stereo unspecified) was tested, and the outcome was “inactive”.
